# KDM5B inh – KDM5B demethylase inhibition | AID 1347165 | hit rate 2.6% among 220,000 | Potency, µM (highest dose often 57.7 µM), actives largely listed as inhibitors | KDM5B demethylase, FDH-coupled NADH fluorescence (FDH is formaldehyde dehydrogenase); active = well fitted inhibition curve with a large enough effect; also: 0% is about no effect; nearly all actives have a fitted effect of over 70% in size
#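 Inhibition is measured as reduced NADH fluorescence generation from FDH coupling to formaldehyde release. Truncated KDM5BΔAP at 200 nM final acts on H3K4me3 peptide (12.5 µM in substrate mix) in pH 7.5 HEPES buffer with Tween-20, 30 min, room temperature.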
# The depositor's hits bear a star; i = inactive. This is one part of a sample in which hits are shown more often than they occur. Potency is read from the fitted curve at half-maximal effect.
SMILES,KDM5B inh
CC(=O)Nc1ccc(NC(=S)NC(NC(=O)c2cccc(C)c2)C(Cl)(Cl)Cl)cc1 (configuration not stated),i
c1ccc(-c2noc(-c3ccn4c(CN5CCc6ccccc6C5)nnc4c3)n2)cc1,32µM*
COCCNC(=O)c1nc(-c2ccc(F)cc2)c2cnccn12,32µM*
COc1ccc(-c2noc([C@@H]3CCCN3C(=O)c3ccc(Cl)cc3)n2)cc1,i
O=C(Cn1ccn2nc(-c3ccc(F)cc3)c(CO)c2c1=O)NCc1ccccc1Br,22µM*
COc1ncccc1CNC(=O)c1nccnc1N,i
Cc1occc1-c1nnc(SC(C(=O)Nc2cccc(C(F)(F)F)c2)c2ccccc2)o1 (configuration not stated),i
COc1ccc(NC(=O)N[C@H]2CO[C@H]3[C@@H]2OC[C@@H]3n2nnnc2Oc2ccc(-n3cncn3)cc2)cc1,i
Cc1nc(C)c(C(=O)O)cc1C(=O)O,i
CCCCSc1nc2c(c(=O)[nH]c(=O)n2C)n1CC(O)COc1ccc(CC)cc1 (configuration not stated),i
Cn1ncc2c(-c3ccc([S+](C)(=O)[O-])cc3)cc(C(=O)NCc3ccc(F)cc3)nc21,79µM*
CC1CC(=O)Nc2ccccc2N1C(=O)Cn1cnc2c(Cl)cc(Cl)cc2c1=O (configuration not stated),i
O=C(NCC(=O)N1CCCCCC1)C1CCCN(S(=O)(=O)c2ccc(Cl)cc2)C1 (configuration not stated),i
NNc1ccncc1,i
COCCCNc1nc2c(c(=O)n(C)c(=O)n2C)n1Cc1cccc(Br)c1,i
Cc1cccc(C)c1NC(=O)Cn1c(=O)c2c(ncn2CC(C)C)n(Cc2ccccc2)c1=O,i
C=C(C)CN1CCN(CCC(=O)O)CC1,i
COc1cccc(-c2ccc(COc3ccc4c(cnn4CCC(=O)O)c3)cc2)c1F,i
CN1C(=O)c2cccn2CC1CNC(=O)c1cccc2nccnc12 (configuration not stated),i
COc1ccc(CCc2nc3nccc(-c4ccccn4)n3n2)cc1OC,i
COc1ccc([S+](=O)([O-])c2nnn3c2nc(NCc2ccc(F)cc2)c2ccccc23)cc1,i
Cc1cc(C)cc(C(=O)N2CCCC3(C2)NC(=O)N(Cc2ccccc2)C3=O)c1 (configuration not stated),i
COc1ccc(-c2ccc3nnc(CNC(=O)Cc4cccc(OC)c4)n3n2)cc1,25µM*
Cc1ccc(NC(=O)C2=CCN(Cc3ccccc3F)CC2)cc1,i
COc1ccccc1-c1cc2c(ccn2C)c(C(=O)NCCc2cnc[nH]2)n1,40µM*
SMILES,KDM5B inh
Cc1ccc(C)c(-c2cc3c(=O)n(CCNC(=O)c4ccccc4F)ccn3n2)c1,i
COc1ccc(CCNC(=O)CSc2ccc(-c3ccccn3)nn2)cc1OC,i
Cc1cc(C)cc(Nc2nc3ccccc3nc2NS(=O)(=O)c2ccc(F)cc2)c1,i
COc1ccc(-c2nc3cc(C)ccc3cc2CN2CCCC(OC)C2)cc1 (configuration not stated),25µM*
O=C(NCCc1ccc(Cl)cc1)c1nc(-c2ccc(Cl)cc2Cl)c2ccccn12,79µM*
Cc1ccc(-c2c(C)nn3c(N4CCN(C)CC4)cc(C)nc23)cc1,i
COc1ccc(-c2c(C)noc2-c2ccc(O)cc2O)cc1OC,i
CS(=O)(=O)c1ccc(CN2CCC[C@H]2c2nc(-c3ccc(-c4ccncc4)nc3)no2)cc1,i
Fc1cccc(-c2nnn3c2nc(NCc2ccc4c(c2)OCO4)c2ccccc23)c1,i
O=C(NCCn1ccn2nc(-c3ccc(F)cc3)cc2c1=O)c1ccc(F)c(Cl)c1,i
Cc1cccc(C(=O)Nc2c(C)ccc3nsnc23)c1,i
CC1C/C(=N/NC(=S)NC2CCCCC2)CC(C)(C)C1 (configuration not stated),i
CCCCN(CCCC)S(=O)(=O)c1[nH]ncc1C(=O)OCC,i
CCOC(=O)N1CCN(CC(=O)Nc2oc3ccccc3c(=O)c2-c2ccccc2)CC1,i
CN1C(=O)c2cccn2CC1CNC(=O)c1ccoc1 (configuration not stated),i
Cn1c(CN2CCN(c3ncccc3C#N)CC2)nnc1C1CC(N)C1 (configuration not stated),i
CN1C[C@@H](NC(=O)Nc2ccccc2)C[C@H]1c1nc(-c2ccc(F)cc2)no1,i
COc1ccc(-c2ccc3ncn(C)c(=O)c3n2)cc1OC,i
CCOC(=O)c1c(C)c(-c2ccccc2)n(CC(=O)Nc2cc(OC)ccc2OC)c1C,i
O=C(NCCCN1CCCC1=O)c1ccc(-c2ncc3cnc(-c4ccccc4)cn23)cc1,32µM*
O=C(c1cc(=O)c2cc(Cl)ccc2o1)N(Cc1ccccc1)c1ccccn1,i
O=C(Nc1ccc(-c2ccccc2)cc1)c1cc(F)c(F)cc1Cl,i
COCC1CN(C(C)=O)CC12CCN(C(=O)c1ccccc1OC)CC2 (configuration not stated),i
Cn1c2c(c3ccccc31)CN(C(=O)Nc1ccccc1F)CC2,22µM*
COc1cccc(CNC(=O)[C@@H]2C[C@@H](O)CN2C2CCN(C(=O)c3ccc(C)s3)CC2)c1,i
SMILES,KDM5B inh
COc1ccc(-c2ccccc2NC(=O)C2CCCN(Cc3ccccc3O)C2)cc1 (configuration not stated),i
Cn1c(Cn2cccn2)nnc1C1CC(Nc2ncnc3ccsc23)C1 (configuration not stated),i
COc1ccc(CN2Cc3[nH]cnc3C[C@H]2c2nc(-c3ccncc3)no2)cc1,28µM*
CNC(=O)c1ccc(OCc2nc(C(C)C)no2)cc1,i
O=C(NCc1cccc(F)c1)c1nc(-c2cccc3[nH]ccc23)no1,i
COc1ccc(CN(C(=O)c2ccco2)c2ccc(CC(=O)NC(C)c3ccccc3)cc2)cc1 (configuration not stated),i
NNc1ccccc1[N+](=O)[O-],i
CCCc1noc(-c2cccn3c(CNC(=O)c4ccc(OC)cc4C)nnc23)n1,i
N#CC1(C(=O)Nc2cccc(Br)c2)CCCC1,i
Cc1nc(CC(=O)Nc2cc(Cl)ccc2C)cs1,i
COc1ccc(C(=O)CC2(O)C(=O)Nc3ccc(F)cc32)cc1 (configuration not stated),i
NC(=O)c1cccc(-c2ncc3c(n2)OCCN(Cc2ccc(F)cc2F)C3=O)c1,i
CCc1cc(C(=O)Cc2csc(-c3ccccc3)n2)c(O)cc1O,i
Cc1ccc(-c2nnc([C@H]3CCN(C4CCC4)C3)o2)cc1,32µM*
O=C(NCC#Cc1ccccc1)N1CCCCCCC1,i
CCn1c(SCc2nc3cc(S(=O)(=O)N(C)C)ccc3n2CC)nnc1C1CC1,i
COc1ccccc1N1C(=O)CCC1(C)C(=O)NC1CCCC1 (configuration not stated),i
CC(C)CNc1ccc2c(n1)C(C)(C(=O)Nc1cccnc1)CN(Cc1ccccc1)C2 (configuration not stated),32µM*
C#CCNC(=O)c1nc(-c2cccnc2)c2cnccn12,i
Cc1n[nH]c(=O)c2c(NC(=O)CSc3nnc(C4CC4)n3-c3ccccc3)oc(C)c12,i
Cc1nnn2c(C(=O)NCc3ccc(Cl)cc3)cccc12,35µM*
CCCC(C)N1CC2(CCN(C(=O)c3c(CC)noc3C)CC2)OC1=O (configuration not stated),i
COc1cc2c(cc1OC)C(C[C@H]1CN(C(=O)Cc3cccs3)CC[C@H]1CC(=O)O)=NCC2,28µM*
COc1ccc(-c2cc3c(=O)n(CCNC(=O)c4ccsc4)ccn3n2)cc1,22µM*
COc1ccc(CN2CCc3nc(C(=O)Nc4cccnc4)oc3CC2)cc1OC,i
CCc1noc(-c2cccn3c(CNC(=O)c4ccccc4C)nnc23)n1,28µM*

# Bioassay records as filed in PubChem.
